Results from the supplement of paper PMC4166925.
± gives the standard deviation of the averaged measurements. Whole data set: some 33,000 sequences, median “E-score (dimensionless, -0.5 to 0.5)” near -0.049, cut for the highest 2% near 0.37. Shown is part of a subset that was picked to be rich in the highest values.

Test system: T1, PmTbr T-box DNA-binding domain (GST fusion)
T1 sequence: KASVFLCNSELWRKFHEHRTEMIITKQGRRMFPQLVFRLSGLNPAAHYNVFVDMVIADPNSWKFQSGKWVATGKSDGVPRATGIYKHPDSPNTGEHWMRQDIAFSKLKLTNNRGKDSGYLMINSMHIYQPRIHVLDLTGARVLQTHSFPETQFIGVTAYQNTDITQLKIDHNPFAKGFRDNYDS
Assay: PBM E-score of 8-mer (E-score (dimensionless, -0.5 to 0.5)); Tbr is Tbrain of the sea star Patiria miniata (Pm) or the sea urchin Strongylocentrotus purpuratus (Sp); higher = stronger binding preference
Conditions: the construct has about 5 more residues each side
Protocol: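 Universal protein-binding microarray (Agilent AMADID 016060, 60-bp probes with a 35-bp variable region) incubated with 200 nM GST-fused Patiria miniata Tbr T-box DNA-binding domain (residues 272-466) in PBS pH 7.5. Scored for every ungapped 8-mer (given with its reverse complement) by the Universal PBM Analysis Suite as E-score (modified Wilcoxon-Mann-Whitney enrichment, range -0.5 to 0.5; >0.45 counts as bound) and Z-score of median probe intensity. Two replicate arrays (datasets 1 and 2).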
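Further: 200 nM protein in PBS on universal arrays averaged over duplicate arrays.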

Row | Sequence | PBM E-score of 8-mer
1 | GAGCACCA | -0.0664 ± 0.018
2 | CCACCTGG | 0.252 ± 0.0058
3 | AATGTGTC | 0.425 ± 0.0071
4 | CACCTATA | 0.377 ± 0.018
5 | ACACACAT | 0.288 ± 0.013
6 | GAACCTGC | -0.162 ± 0.0065
7 | CTAGCACA | 0.327 ± 0.024
8 | ATCTGTGA | 0.282 ± 0.0073
9 | CAACCGAG | 0.0284 ± 0.0078
10 | AACCTTAA | -0.209 ± 0.044
11 | ATGTGAAC | 0.175 ± 0.039
12 | CGTTCGCC | 0.0701 ± 0.066
13 | GGTGCGAA | 0.48957 ± 0.00016
14 | CGTTGTTA | 0.157 ± 0.043
15 | GACACGTA | 0.317 ± 0.029
16 | AAACAGGG | -0.081 ± 0.025
17 | CAGTGCGC | -0.0646 ± 0.032
18 | CGGCGAAA | -0.1403 ± 0.00085
19 | AGGTGATA | 0.468 ± 0.0054
20 | CGACCTCG | 0.14 ± 0.074
21 | CCCCTCTA | -0.143 ± 0.088
22 | ACACTCTG | 0.2899 ± 0.00065

Row | Sequence | PBM E-score of 8-mer
23 | CACAGCGA | 0.0526 ± 0.053
24 | AAACTCTT | -0.11 ± 0.032
25 | GCGTGCGA | 0.285 ± 0.02
26 | ATGGACTG | -0.165 ± 0.016
27 | CTTAACCC | -0.0938 ± 0.018
28 | AAACATTG | -0.0327 ± 0.00054
29 | GTTGCTCA | 0.0245 ± 0.051
30 | AACTGTGG | 0.00267 ± 0.0079
31 | GTGTGCGA | 0.3565 ± 0.0019
32 | GAGTGTAC | -0.079 ± 0.061
33 | TTGAGCAA | -0.0163 ± 0.022
34 | CATTCACG | 0.229 ± 0.041
35 | ATGAGGTC | -0.00428 ± 0.033
36 | CTAGGATC | -0.255 ± 0.018
37 | GGTGTCAA | 0.474 ± 0.0055
38 | ATCACGAG | 0.167 ± 0.054
39 | ACACTTCA | 0.441 ± 0.017
40 | AAATAGGA | -0.294 ± 0.053
41 | ATCAGGTC | -0.169 ± 0.12
42 | AAACTCTC | -0.00208 ± 0.031
43 | TGTGCGAA | 0.448 ± 0.0066
44 | CTTTGTCC | 0.109 ± 0.0064

Row | Sequence | PBM E-score of 8-mer
45 | GAGGAGAA | -0.158 ± 0.088
46 | ATGACCAT | -0.23 ± 0.0083
47 | ACAGGTGC | 0.4412 ± 0.0022
48 | CGGTAAAG | -0.102 ± 0.037
49 | AGCAGGTA | -0.0669 ± 0.01
50 | AACTTGTC | 0.34353 ± 0.00012
51 | CTGCCACC | 0.265 ± 0.036
52 | ACACCCAG | 0.339 ± 0.021
53 | ATGTGACG | 0.31 ± 0.02
54 | GAGACCTA | -0.16 ± 0.033
55 | AACACACC | 0.3 ± 0.019
56 | AGTCACAT | 0.11 ± 0.058
57 | AGTGCTAT | 0.27 ± 0.0047
58 | ATCTCAAC | 0.0437 ± 0.036
59 | GAGTGACC | -0.0846 ± 0.0063
60 | ATCACACC | 0.4877 ± 0.0026
61 | CACTTCGG | 0.363 ± 0.015
62 | AACACGTT | 0.386 ± 0.014
63 | ACACCTAG | 0.462 ± 0.0066
64 | GGGCCCAA | -0.154 ± 0.022
65 | CCCCCAGA | -0.116 ± 0.043
66 | AGCACCCG | 0.252 ± 0.061

Row | Sequence | PBM E-score of 8-mer
67 | AGAACATG | -0.102 ± 0.0022
68 | CATAACAC | 0.42 ± 0.0089
69 | AGTCGCAA | 0.147 ± 0.026
70 | GATATAAC | 0.115 ± 0.0035
71 | CTCAAGAG | 0.00045 ± 0.0019
72 | AATTCACA | 0.2798 ± 0.0014
73 | ATCTTAGA | -0.0793 ± 0.081
74 | GAGGTGGA | 0.0566 ± 0.0027
75 | CCTTATGC | -0.139 ± 0.041
76 | CGCTCATA | -0.08565 ± 0.00083
77 | GTGATAGA | 0.297 ± 0.042
78 | AACCTTCC | -0.196 ± 0.038
79 | ACGCAGTA | -0.0663 ± 0.018
80 | GGGGTTGA | -0.000915 ± 0.043
81 | ACAAGTGG | 0.375 ± 0.017
82 | ATCGTCAC | 0.403 ± 0.0068
83 | AGTGTTTC | 0.134 ± 0.066
84 | CGCGAAAG | 0.3697 ± 0.0008
85 | CGACACCG | 0.273 ± 0.033
86 | CCTAAGTC | -0.0839 ± 0.0091
